# Source: PubChem BioAssay
# Compounds with a hit are over-represented: about 12% of the library has one in this group of screens.
# BAZ2B block: BAZ2B (human) inhibition. AlphaScreen BAZ2B-H3K14Ac peptide displacement. Potency, µM (top dose mostly 114 µM), most hits filed as inhibitors. AID 504333. hit rate 4.4% among 360,000. Q9UIF8; note: nearly all actives have a fitted effect of over 60% in size
# Target sequence (Q9UIF8 whole entry, looked up): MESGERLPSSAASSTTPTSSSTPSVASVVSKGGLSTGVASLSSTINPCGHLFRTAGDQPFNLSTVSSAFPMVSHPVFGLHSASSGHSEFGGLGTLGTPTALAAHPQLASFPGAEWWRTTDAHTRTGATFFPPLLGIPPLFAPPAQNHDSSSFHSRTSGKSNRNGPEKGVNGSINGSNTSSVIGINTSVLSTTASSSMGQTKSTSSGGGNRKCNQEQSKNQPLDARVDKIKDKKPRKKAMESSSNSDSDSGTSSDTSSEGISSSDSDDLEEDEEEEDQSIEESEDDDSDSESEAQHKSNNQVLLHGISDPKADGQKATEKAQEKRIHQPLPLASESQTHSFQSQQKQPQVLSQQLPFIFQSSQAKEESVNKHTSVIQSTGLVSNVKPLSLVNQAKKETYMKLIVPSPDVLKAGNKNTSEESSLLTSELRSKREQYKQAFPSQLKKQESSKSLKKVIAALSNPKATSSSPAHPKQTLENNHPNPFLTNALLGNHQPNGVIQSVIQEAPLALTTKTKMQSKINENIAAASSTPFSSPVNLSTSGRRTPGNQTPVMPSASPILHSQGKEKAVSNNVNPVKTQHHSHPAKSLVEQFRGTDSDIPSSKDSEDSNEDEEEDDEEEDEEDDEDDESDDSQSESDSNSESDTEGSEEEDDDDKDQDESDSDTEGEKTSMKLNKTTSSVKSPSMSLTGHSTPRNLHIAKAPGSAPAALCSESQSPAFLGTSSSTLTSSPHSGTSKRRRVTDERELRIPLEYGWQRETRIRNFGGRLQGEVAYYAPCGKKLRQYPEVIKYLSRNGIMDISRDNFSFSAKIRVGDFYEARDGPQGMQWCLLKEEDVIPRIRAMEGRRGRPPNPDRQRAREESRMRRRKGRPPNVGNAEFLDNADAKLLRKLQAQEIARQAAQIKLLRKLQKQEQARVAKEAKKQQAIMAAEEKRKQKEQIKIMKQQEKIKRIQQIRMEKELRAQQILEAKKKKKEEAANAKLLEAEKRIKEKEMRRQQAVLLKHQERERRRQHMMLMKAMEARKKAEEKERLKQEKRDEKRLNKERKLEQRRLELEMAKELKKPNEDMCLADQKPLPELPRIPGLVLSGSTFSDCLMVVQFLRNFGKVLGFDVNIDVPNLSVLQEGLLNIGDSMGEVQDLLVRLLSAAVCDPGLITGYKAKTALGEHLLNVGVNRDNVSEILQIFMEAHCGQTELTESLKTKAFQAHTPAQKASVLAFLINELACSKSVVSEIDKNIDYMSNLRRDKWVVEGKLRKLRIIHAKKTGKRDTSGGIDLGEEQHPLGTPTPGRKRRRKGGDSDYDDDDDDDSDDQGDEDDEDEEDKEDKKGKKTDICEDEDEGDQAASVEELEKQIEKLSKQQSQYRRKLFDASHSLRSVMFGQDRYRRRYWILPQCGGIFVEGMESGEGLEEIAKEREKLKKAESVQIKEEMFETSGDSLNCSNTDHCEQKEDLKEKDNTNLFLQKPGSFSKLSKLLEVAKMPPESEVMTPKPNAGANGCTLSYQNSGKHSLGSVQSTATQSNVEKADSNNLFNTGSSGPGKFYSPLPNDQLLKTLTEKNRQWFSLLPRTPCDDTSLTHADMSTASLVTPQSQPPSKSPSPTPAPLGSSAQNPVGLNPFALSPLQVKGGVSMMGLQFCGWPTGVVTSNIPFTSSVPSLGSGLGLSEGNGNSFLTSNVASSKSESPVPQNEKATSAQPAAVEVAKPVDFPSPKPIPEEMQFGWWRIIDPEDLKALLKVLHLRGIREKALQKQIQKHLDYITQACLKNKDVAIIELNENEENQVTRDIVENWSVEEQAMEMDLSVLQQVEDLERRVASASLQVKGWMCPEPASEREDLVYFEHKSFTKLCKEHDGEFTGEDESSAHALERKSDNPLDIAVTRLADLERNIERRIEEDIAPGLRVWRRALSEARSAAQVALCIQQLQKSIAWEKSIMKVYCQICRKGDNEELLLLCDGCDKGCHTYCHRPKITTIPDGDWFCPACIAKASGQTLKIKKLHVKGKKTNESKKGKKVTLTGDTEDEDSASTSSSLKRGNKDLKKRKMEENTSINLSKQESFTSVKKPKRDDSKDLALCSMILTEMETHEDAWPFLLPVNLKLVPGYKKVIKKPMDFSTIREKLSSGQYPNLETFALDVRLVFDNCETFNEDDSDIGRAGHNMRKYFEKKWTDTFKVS
#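 Multi-concentration screen (max 110 uM) measuring displacement of acetylated histone H3 peptide from BAZ2B by AlphaScreen, using 50 nM protein, 50 nM peptide and 10 ug/mL streptavidin donor plus Ni-chelate acceptor beads.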
# Sfp inh: blocks B. subtilis Sfp PPTase activity | Biochemical Sfp PPTase activity, qHTS | Potency, µM, hits mostly inhibitors | hit rate 3.5% among 310,000 | AID 1490;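 note: the enzyme is Sfp with the accession as filed and its product quenches rhodamine fluorescence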
#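 After 15 min at room temperature with compound, 15 nM Sfp received 5 uM rhodamine-CoA plus 12.5 uM BHQ-2-ybbR (50 mM Hepes pH 7.6, 10 mM MgCl2). Rate came from the fluorescence difference over 30 min, ex 525/em 598 nm.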
# JMJD2A Tudor: inhibitors of human JMJD2A Tudor domain. O75164. AlphaScreen JMJD2A-Tudor / H3K4me3 peptide binding. Potency, µM (highest dose often 114 µM), actives largely listed as inhibitors. hit rate 4.4% among 390,000; note: nearly all actives have a fitted effect of over 50% in size
# G9a block: G9a (human) methyltransferase inhibition. hit rate 8.8% among 350,000. AID 504332. Q96KQ7. Potency, µM (doses to about 102 µM), hits mostly inhibitors. G9a H3K9 monomethylation, AlphaScreen, 2 h; note: nearly all actives have a fitted effect of over 75% in size
#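 Enzyme 20 nM + cpd, 15 min RT; add b-H3K9 pep 500 nM / SAM 20 uM; 2 h RT; anti-H3K9me1 Ab 0.5 ug/mL + SA donor / anti-rabbit acceptor beads 20 ug/mL each, 10 min; AlphaScreen read.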
# HP1b binding inh: inhibitors of HP1-beta chromodomain binding to methylated histone tails. hit rate 0.56% among 390,000. AlphaScreen HP1-beta / biotin-H3K9me3 peptide binding. P83916. Potency, µM (titrated, usually from 114 µM), most hits filed as inhibitors; note: nearly all actives have a fitted effect of over 70% in size
#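 AlphaScreen: HP1-beta (50 nM) preformed 30 min with biotin-H3(1-18)K9me3 peptide (50 nM) in PBS pH 7.4, 0.01% Tween-20. Compound added for 30 min at RT, then streptavidin donor/nickel chelate acceptor beads (10 ug/mL) for 30 min.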
# L3MBTL1 block: inhibitors of human L3MBTL1 | Q9Y468 | AlphaScreen L3MBTL1–H3K9me1 peptide binding | Potency, µM (titrated, usually from 57.1 µM), most hits filed as inhibitors | hit rate 0.66% among 230,000; note: nearly all actives have a fitted effect of over 60% in size
#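 L3MBTL1 50 nM + b-AHA-H3(1-15)K9me1 75 nM, 30 min RT; compound added, 30 min RT; streptavidin donor/Ni-chelate acceptor beads 10 ug/mL each final, 30 min RT dark; AlphaScreen read.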
# A number is an active result; i = inactive; ? = inconclusive; nt = no result shown; [ ] = dose if it differs, or a comment. Calls come from the whole dose curve; as a rule, active = well fitted curve in the direction sought with a large enough effect; inconclusive = small, poorly fitted or top-dose-only effect, or another doubt; inactive = no such curve, though single readings can be large; an effect the other way counts as inactive or inconclusive.
SMILES,BAZ2B block,Sfp inh,JMJD2A Tudor,G9a block,HP1b binding inh,L3MBTL1 block
O=C(NCc1n[nH]c(=S)n1-c1ccc(Cl)c(Cl)c1)c1ccc(S(=O)(=O)N2CCCCC2)cc1,i,i,i,8.91µM,i,nt
Cc1nn(-c2ccccc2)c(N)c1-c1ccccc1,i,i,i,i,i,i
CCCCOc1ccc(-c2csc(N)n2)cc1[N+](=O)[O-],?,39.8µM,i,8.91µM,i,i
C=CCNC(=O)N1CCc2[nH]c3ccc(F)cc3c2C1,i,i,i,i,i,nt
COc1ccc(CCC(=O)N(C)CC(=O)Nc2ccc(N3CCOCC3)cc2)cc1,i,i,i,i,i,nt
Cc1cc(C)nc(/N=c2/ssnc2Cl)c1,nt,20µM,i,6.3µM,i,i
COc1ccc(-c2ccc(NC(=O)c3ccco3)cc2)nn1,i,nt,i,39.8µM,i,i
CC1CC(C)C[N+](=C2C=C(N3CCCC3)CC(C)(C)C2)C1 (centres undefined),i,i,18µM,?,?,i
NC(=O)c1c(NC(=O)CN2CCCC2)sc2c1CCCC2,i,i,17.8µM,i[12.7 µM],i,i
CCCCCCCCCCn1c2c(c(=N)c3c1CCC3)CCC2,i,28µM,i,i[12.7 µM],i,i
COc1ccc(NS(=O)(=O)c2cc(NC(=O)c3cnc(C)cn3)ccc2N2CCCCC2)cc1,i,i,i,i,i,i
N#CC1(C#N)C2=C(CCCC2)NC(c2ccccc2)C1(C#N)C#N (centres undefined),50µM,i,nt,18µM,nt,i
O=C(CCN1C(=O)/C(=C\c2ccccc2F)SC1=S)Nc1ccc(C(=O)O)c(O)c1,?,i,nt,79µM,nt,nt
COc1ccc(CN2CCCN(CC(=O)Nc3ccc4c(c3)OCCO4)S2(=O)=O)cc1,i,nt,i,i[12.7 µM],i,nt
COc1ccc(CNc2oc(-c3ccc(COc4ccc(Cl)cc4)o3)nc2C#N)cc1,?,nt,i,i,i,nt
COc1ccc(C2=NS(=O)(=O)N(C)C(C(=O)Nc3ccc4c(c3)OCO4)=C2)cc1OC,?,i,?,35.5µM,i,?
CNC(=O)c1ccc(-c2sc3nc(N4CCOCC4)c4c(c3c2N)CCCC4)o1,?,i,?,?,i,i
CC(=O)OCCn1c(Br)nc2c1c(=O)[nH]c(=O)n2C,i,i,i,i,i,i
COc1ccc(N2CCN(C3(c4ccccc4)C(=O)c4ccccc4C3=O)CC2)cc1,7.1µM,nt,8.9µM,8.9µM,13µM,nt
Cc1cc(NC(=O)CCNS(=O)(=O)c2cccc3nsnc23)ccc1Br,i,nt,i,?,i,nt
CC12CCC(C[N+](C)(C)C1)C2(C)C (centres undefined),i,i,22.4µM,?,i,nt
CS(=O)(=O)c1ccc(S(=O)CC(=O)OCc2ccccc2)c([N+](=O)[O-])c1 (centres undefined),i,i,i,10µM,i,i
Cc1nc(-c2cccc(NC(=O)Nc3ccc([N+](=O)[O-])cc3)c2)no1,?,nt,?,i,i,nt
Cc1ccc(S(=O)(=O)NCc2ccncc2)c(C)c1C,i,45µM,i,nt,i,i
COc1ccccc1C=NNC(=O)c1ccncc1,nt,nt,i,nt,i,nt
SMILES,BAZ2B block,Sfp inh,JMJD2A Tudor,G9a block,HP1b binding inh,L3MBTL1 block
CC[C@H](C)C(=O)O[C@@H]1C[C@H](C)C=C2C=C[C@H](C)[C@@H](CC[C@H]3C[C@@H](O)CC(=O)O3)[C@H]21,nt,i,nt,i[21.5 µM],nt,nt
O=C(Cc1csc(NC(=O)Nc2ccc(Cl)cc2)n1)NCc1ccccn1,i,nt,i,44.7µM,i,i
N#CC1=C(N)Oc2n[nH]c(-c3ccc(F)cc3)c2C1c1cccnc1 (centres undefined),i,i,i,?,i,nt
O=C(Oc1ccc2c(=O)c(Oc3ccc4ccccc4c3)coc2c1)c1cncc(Br)c1,i,i,i,i,i,i
COc1ccc(S(=O)(=O)c2c(O)c3ccc(C(=O)Nc4ccccc4Cl)cc3[nH]c2=O)cc1,i,i,?,i,i,nt
COc1cc(NC(=O)c2csc(N)n2)cc(C(=O)Nc2cccc(C(F)(F)F)c2)c1,i,i,i,i[12.7 µM],i,nt
COc1ccccc1CNC(=O)CSc1ccc(-c2cccs2)nn1,i,i,i,i,i,nt
COc1ccc(C2C3=C(CCCC3=O)Nc3nc(-c4cc(OC)c(OC)c(OC)c4)nn32)cc1OC (centres undefined),i,i,i,39.8µM,i,i
Cc1onc(-c2ccccc2Cl)c1C(=O)N[C@H]1C(=O)N2[C@H]1SC(C)(C)[C@H]2C(=O)O,nt,i,nt,i[21.5 µM],nt,nt
COC(F)(F)C(Cl)Cl,nt,i,nt,i[12.7 µM],nt,nt
O=c1c(-c2ccc(F)c(F)c2)nc2cncnc2n1Cc1ccccc1Cl,nt,?,nt,i[12.7 µM],nt,nt
COc1ccc(C)cc1NS(=O)(=O)c1ccc(Cl)nc1,i,nt,i,i[12.7 µM],i,i
Cc1ccc(Cl)cc1N1CCN(S(=O)(=O)c2ccc3[nH]c4c(c3c2)CCCCC4)CC1,i,nt,?,?,i,nt
CN(C)c1ccc(C(=O)OCc2ccccc2)cc1,i,i,i[11.4 µM],i,i,nt
O=C(NNc1ccc(Cl)cc1)c1cccs1,i,i,i,10µM,i,i
Cc1ccc(NC(=O)CNCc2ccc(Cl)cc2Cl)cc1S(=O)(=O)N(C)C,25µM,79µM,20µM,10µM,35µM,nt
CC(C)(C)C1CCC2(CC1)SCC(=O)N2c1ccccc1 (centres undefined),i,i,i,i,i,i
N#CCc1nn2c3c(cnc2c1C#N)C(=O)CCC3,i,i,i,44.7µM,i,?
Cc1cc(CN2CCN(c3cccc(C)c3C)CC2)cs1,i,nt,i,i,i,nt
O=C(c1ccccc1O)N(Cc1ccccc1)Cc1cccs1,nt,nt,i,nt,nt,nt
O=CN1CCN(C(=O)c2ccccc2F)CC1,nt,i,i,i,i,i
CC(C)(C)c1ccc(C(=O)Nc2cc(-c3nc4ccccc4o3)ccc2Cl)cc1,i,nt,i,i,i,nt
c1ccc(Nc2nc(CSc3ncn[nH]3)cs2)cc1,i,i,i,22µM,i,nt
Cc1cc(C)n2ncc(C(=O)Nc3ccccc3)c2n1,nt,nt,i,nt,nt,nt
CC(=O)Nc1sc2c(c1C(c1ccc(F)cc1)N1CCOCC1)CCCC2 (centres undefined),50µM,i,?,?,i,nt
S=c1[nH]cc(-c2ccccc2)n1-c1ccccc1Cl,i,?,50µM,?,i,i
Fc1ccc(-c2csc(=S)[nH]2)cc1,50µM,11µM,22µM,?,i,i[11.4 µM]
COc1ccc2nc(NC(=O)Nc3cccc4ccccc34)sc2c1,i,i,i,i,i,i
